# Test results: PubChem BioAssay (EPA / NIEHS)
# Inconclusive results are not listed. The source made the active and inactive calls. How the source made its calls: active means hit-call score of the fitted dose curve at least 0.9, where 1 is the maximum; inconclusive means response in the unintended direction; inactive means score below 0.9.
# Assay: TOX21_p53_BLA_p2_viability: Viability Assessment in the Tox21 HCT-116 p53 Agonism Beta-lactamase Assay, Phase 2 (AID 2283591);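 further: compound exposure lasted 16 h at 37 °C; actives lower the ATP signal meaning cytotoxicity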
# Summary of the method: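 Cytotoxicity readout: CellTiter-Glo ATP luminescence, 30 min at room temperature, after the beta-lactamase read. Cells were HCT116 exposed 16 h at 37C to compounds pin-transferred at 217-fold dilution from DMSO stocks.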
Structure (SMILES),outcome,AC50
CC(CC=O)c1ccccc1 (stereo not given),inactive,–
CC=CC(=O)N(CC)c1ccccc1C,inactive,–
Cc1cccc(N)n1,inactive,–
N[C@H]1C(O)O[C@H](CO)[C@H](O)[C@@H]1O (stereo not given in full),inactive,–
CC(=O)[C@@]1(O)CC[C@H]2[C@@H]3C[C@H](C)C4=CC(=O)C=C[C@]4(C)[C@@]3(F)[C@@H](O)C[C@@]21C,inactive,–
CCOCC(=O)O,inactive,–
OCCN(CCO)c1ccccc1,inactive,–
CC(=O)c1ccc[nH]1,inactive,–
CCCC(=O)OCc1ccccc1,inactive,–
CN1C(=O)N(C)C(O)C1O (stereo not given),inactive,–
CCCCCCCCCCCSCC(=O)O,–,62 µM (active)
O=C(O)c1cc2ccccc2nc1C(=O)O,inactive,–
COc1cc(C)ccc1C(C)C,inactive,–
CC(=O)OCC(=O)[C@@]12N=C(C)O[C@@H]1C[C@H]1[C@@H]3CCC4=CC(=O)C=C[C@]4(C)[C@H]3[C@@H](O)C[C@@]12C,inactive,–
Cc1c(C)c([N+](=O)[O-])c(C(C)(C)C)c([N+](=O)[O-])c1C,inactive,–
CC(C)c1ccc2c(c1)CC[C@H]1[C@](C)(CN)CCC[C@]21C,–,42.6 µM (active)
O=c1c2ccccc2nnn1CCl,inactive,–
CCCCCCCCCCCCCCCC[N+](C)(C)CC,–,37.2 µM (active)
CCCOCCOCCOCCO,inactive,–
O=C(O)CC(C(=O)O)C(CC(=O)O)C(=O)O (stereo not given),inactive,–
CC1=NC(C)OC1C (stereo not given),inactive,–
CC(C)CCCC(C)CC=O (stereo not given),inactive,–
CC1OC1C1CCC2(C)OC2C1 (stereo not given),inactive,–
CC(C)COC(=O)C=Cc1ccccc1,inactive,–
CC(=O)NS(=O)(=O)c1ccc(N)cc1,inactive,–
